Laboratory results from ChEMBL document CHEMBL1961873, “Compounds: GSK PKIS; Assays: Nanosyn kinase panel” (2012).

How the values were obtained:
[1] = target: Serine/threonine-protein kinase pim-2 (Homo sapiens) (UniProt Q9P1W9); conditions: at 1 µM;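 further: each value is a mean of the inhibition measurements against the kinase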
[2] = target: Serine/threonine-protein kinase pim-3 (Homo sapiens) (UniProt Q86V86); conditions: at 0.1 µM
[3] = target: Serine/threonine-protein kinase pim-3 (Homo sapiens) (UniProt Q86V86); conditions: at 1 µM
[4] = target: T1, MAP kinase-activated protein kinase 5 (Homo sapiens) (UniProt Q8IW41); conditions: at 0.1 µM
T1 sequence (whole entry): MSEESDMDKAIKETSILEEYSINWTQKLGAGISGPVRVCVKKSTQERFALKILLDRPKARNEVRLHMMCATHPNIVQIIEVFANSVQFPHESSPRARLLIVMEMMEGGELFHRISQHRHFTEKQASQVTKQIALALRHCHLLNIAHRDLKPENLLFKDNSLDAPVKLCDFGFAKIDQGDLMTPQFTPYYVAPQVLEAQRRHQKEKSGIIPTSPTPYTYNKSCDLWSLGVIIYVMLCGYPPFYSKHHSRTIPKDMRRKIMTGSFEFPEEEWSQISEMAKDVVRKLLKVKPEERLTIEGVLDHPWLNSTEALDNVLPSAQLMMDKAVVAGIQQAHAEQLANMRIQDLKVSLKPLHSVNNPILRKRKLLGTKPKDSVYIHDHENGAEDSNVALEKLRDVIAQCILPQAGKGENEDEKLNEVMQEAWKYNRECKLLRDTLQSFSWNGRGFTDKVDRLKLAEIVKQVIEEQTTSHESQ

[5] = target: T1, MAP kinase-activated protein kinase 5 (Homo sapiens); conditions: at 1 µM
[6] = target: Serine/threonine-protein kinase SIK1 (Homo sapiens) (UniProt P57059); conditions: at 0.1 µM
Serine/threonine-protein kinase SIK1 (Homo sapiens), sequence (P57059 whole entry): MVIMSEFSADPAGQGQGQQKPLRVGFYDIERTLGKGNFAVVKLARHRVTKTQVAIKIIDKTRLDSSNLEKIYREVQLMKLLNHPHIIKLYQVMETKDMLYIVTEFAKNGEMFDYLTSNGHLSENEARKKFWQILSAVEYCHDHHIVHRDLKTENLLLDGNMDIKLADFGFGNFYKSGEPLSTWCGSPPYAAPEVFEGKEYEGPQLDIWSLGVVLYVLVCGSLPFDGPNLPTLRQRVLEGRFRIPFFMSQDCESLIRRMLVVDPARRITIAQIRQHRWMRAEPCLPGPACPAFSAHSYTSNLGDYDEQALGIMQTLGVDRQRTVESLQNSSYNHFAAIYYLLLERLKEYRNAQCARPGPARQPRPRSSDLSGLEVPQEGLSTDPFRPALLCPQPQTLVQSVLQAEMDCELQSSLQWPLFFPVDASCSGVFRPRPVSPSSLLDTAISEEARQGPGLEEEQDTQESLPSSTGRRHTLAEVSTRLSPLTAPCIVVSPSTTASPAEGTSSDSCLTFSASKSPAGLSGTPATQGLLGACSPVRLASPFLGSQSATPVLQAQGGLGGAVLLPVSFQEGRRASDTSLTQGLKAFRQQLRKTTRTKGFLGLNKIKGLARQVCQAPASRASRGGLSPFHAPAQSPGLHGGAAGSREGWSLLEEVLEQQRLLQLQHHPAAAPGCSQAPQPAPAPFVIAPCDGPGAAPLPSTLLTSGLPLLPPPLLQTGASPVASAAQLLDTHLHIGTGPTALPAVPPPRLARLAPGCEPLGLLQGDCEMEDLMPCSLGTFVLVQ

[7] = target: Serine/threonine-protein kinase SIK1 (Homo sapiens) (UniProt P57059); conditions: at 1 µM
[8] = target: Serine/threonine-protein kinase SIK2 (Homo sapiens) (UniProt Q9H0K1); conditions: at 0.1 µM
Serine/threonine-protein kinase SIK2 (Homo sapiens), sequence (Q9H0K1 whole entry, looked up): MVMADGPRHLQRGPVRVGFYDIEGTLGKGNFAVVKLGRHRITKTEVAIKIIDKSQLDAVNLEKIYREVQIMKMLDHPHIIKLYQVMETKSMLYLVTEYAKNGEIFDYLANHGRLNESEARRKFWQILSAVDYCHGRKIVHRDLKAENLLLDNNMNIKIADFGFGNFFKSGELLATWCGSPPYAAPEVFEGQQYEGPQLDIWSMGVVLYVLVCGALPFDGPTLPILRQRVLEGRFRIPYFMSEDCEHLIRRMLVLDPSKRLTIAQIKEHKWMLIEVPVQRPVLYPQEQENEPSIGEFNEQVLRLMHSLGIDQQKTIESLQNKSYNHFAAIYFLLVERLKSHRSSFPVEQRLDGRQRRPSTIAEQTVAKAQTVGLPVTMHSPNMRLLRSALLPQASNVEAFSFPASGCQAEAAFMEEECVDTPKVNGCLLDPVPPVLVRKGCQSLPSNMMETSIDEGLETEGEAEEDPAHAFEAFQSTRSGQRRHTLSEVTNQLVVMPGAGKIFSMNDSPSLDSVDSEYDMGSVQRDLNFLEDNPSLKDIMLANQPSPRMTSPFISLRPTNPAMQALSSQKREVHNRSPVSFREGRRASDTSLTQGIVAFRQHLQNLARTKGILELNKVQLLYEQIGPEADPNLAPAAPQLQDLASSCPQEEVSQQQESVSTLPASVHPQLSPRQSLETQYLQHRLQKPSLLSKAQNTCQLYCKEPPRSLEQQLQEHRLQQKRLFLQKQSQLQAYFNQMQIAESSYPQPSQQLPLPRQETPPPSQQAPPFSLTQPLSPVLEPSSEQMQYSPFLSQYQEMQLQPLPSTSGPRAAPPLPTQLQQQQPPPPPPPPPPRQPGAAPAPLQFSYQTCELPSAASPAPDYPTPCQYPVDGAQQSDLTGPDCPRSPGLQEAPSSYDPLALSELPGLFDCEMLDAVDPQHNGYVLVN

[9] = target: Serine/threonine-protein kinase SIK2 (Homo sapiens) (UniProt Q9H0K1); conditions: at 1 µM
[10] = target: T2, Serine/threonine-protein kinase TBK1 (Homo sapiens) (UniProt Q9UHD2); conditions: at 0.1 µM
T2 sequence (whole entry): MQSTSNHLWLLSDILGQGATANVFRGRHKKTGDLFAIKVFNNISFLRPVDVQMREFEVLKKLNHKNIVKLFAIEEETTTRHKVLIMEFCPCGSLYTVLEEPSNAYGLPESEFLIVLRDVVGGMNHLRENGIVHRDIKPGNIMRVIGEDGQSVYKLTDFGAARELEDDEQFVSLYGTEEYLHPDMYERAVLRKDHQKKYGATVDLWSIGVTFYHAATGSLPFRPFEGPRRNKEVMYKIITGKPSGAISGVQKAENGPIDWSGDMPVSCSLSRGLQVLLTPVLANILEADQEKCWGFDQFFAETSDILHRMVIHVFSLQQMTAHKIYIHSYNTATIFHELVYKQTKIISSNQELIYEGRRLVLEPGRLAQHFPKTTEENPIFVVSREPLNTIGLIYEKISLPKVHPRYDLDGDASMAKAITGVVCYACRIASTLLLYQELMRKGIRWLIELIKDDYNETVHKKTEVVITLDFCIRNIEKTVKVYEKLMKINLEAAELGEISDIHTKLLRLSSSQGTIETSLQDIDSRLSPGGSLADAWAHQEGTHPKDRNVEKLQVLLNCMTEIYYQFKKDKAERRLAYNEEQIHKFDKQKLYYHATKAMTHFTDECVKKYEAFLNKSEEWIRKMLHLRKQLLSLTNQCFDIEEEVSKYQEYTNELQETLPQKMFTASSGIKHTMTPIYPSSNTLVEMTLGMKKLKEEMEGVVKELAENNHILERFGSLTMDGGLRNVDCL

[11] = target: T2, Serine/threonine-protein kinase TBK1 (Homo sapiens); conditions: at 1 µM
[12] = target: T3, Testis-specific serine/threonine-protein kinase 1 (Homo sapiens) (UniProt Q9BXA7); conditions: at 0.1 µM
T3 sequence (whole entry): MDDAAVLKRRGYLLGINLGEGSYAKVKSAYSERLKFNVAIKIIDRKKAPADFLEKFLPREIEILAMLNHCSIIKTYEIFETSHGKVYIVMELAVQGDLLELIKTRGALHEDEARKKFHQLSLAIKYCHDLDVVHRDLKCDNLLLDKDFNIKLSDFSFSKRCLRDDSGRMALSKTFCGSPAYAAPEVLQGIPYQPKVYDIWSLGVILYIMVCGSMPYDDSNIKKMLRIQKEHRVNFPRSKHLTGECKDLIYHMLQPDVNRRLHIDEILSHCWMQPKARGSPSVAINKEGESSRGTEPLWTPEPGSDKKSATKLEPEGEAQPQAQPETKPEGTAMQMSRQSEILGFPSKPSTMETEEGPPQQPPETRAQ

[13] = target: T3, Testis-specific serine/threonine-protein kinase 1 (Homo sapiens); conditions: at 1 µM
[14] = target: T4, Testis-specific serine/threonine-protein kinase 2 (Homo sapiens) (UniProt Q96PF2); conditions: at 0.1 µM
T4 sequence (whole entry): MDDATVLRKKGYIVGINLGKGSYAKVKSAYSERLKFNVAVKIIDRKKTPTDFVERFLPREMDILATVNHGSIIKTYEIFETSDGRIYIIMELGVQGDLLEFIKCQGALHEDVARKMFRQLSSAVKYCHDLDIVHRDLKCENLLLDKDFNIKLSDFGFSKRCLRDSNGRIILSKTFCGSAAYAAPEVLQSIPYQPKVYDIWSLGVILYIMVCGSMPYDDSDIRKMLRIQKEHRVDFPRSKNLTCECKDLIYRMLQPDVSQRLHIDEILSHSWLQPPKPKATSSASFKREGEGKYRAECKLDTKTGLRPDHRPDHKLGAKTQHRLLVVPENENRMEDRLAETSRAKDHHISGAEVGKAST

[15] = target: T4, Testis-specific serine/threonine-protein kinase 2 (Homo sapiens); conditions: at 1 µM
[16] = target: Casein kinase I isoform alpha (Homo sapiens) (UniProt P48729); conditions: at 0.1 µM
Casein kinase I isoform alpha (Homo sapiens), sequence (P48729 2-337 limits assumed): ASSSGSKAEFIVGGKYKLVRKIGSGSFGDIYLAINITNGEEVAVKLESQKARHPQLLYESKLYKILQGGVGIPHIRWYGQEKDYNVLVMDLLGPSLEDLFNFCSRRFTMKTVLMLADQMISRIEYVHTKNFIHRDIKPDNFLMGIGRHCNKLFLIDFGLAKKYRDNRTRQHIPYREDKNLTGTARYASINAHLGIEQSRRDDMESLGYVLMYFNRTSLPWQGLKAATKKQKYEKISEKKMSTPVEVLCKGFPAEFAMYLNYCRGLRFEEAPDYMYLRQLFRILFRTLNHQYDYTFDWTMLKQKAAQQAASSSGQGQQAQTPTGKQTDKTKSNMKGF

[17] = target: Casein kinase I isoform alpha (Homo sapiens) (UniProt P48729); conditions: at 1 µM
[18] = target: Casein kinase I isoform gamma-1 (Homo sapiens) (UniProt Q9HCP0); conditions: at 0.1 µM
Casein kinase I isoform gamma-1 (Homo sapiens), sequence (Q9HCP0 whole entry, looked up, canonical isoform): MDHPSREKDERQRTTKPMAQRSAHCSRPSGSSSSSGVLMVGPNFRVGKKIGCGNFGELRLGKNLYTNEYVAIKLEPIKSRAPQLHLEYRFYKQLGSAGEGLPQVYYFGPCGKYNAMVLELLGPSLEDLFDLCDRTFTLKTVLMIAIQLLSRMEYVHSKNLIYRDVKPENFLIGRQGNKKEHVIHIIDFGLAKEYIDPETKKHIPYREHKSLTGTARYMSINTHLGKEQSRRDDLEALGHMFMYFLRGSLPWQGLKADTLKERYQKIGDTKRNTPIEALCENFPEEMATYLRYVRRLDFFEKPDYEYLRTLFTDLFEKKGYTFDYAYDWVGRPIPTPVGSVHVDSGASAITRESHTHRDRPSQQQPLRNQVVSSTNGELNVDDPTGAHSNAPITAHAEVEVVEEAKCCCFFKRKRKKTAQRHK

[19] = target: Casein kinase I isoform gamma-1 (Homo sapiens) (UniProt Q9HCP0); conditions: at 1 µM
[20] = target: Casein kinase I isoform gamma-2 (Homo sapiens) (UniProt P78368); conditions: at 0.1 µM;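 further: values are mean inhibition figures reported as part of the GSK PKIS dataset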
Casein kinase I isoform gamma-2 (Homo sapiens), sequence (P78368 whole entry, looked up, canonical isoform): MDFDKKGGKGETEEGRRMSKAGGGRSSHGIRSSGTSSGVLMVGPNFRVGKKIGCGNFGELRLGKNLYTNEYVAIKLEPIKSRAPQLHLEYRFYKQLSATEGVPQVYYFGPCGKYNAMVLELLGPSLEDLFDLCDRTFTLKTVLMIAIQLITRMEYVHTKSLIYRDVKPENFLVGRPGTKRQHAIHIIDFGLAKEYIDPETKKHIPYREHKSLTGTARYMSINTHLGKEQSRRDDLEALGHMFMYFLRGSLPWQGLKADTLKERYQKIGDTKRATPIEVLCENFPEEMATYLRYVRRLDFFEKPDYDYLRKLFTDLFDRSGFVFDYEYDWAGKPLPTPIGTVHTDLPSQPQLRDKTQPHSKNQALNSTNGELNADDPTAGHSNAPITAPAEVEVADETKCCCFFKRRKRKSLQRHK

Serine/threonine-protein kinase pim-2 (Homo sapiens), sequence (Q9P1W9 whole entry, looked up): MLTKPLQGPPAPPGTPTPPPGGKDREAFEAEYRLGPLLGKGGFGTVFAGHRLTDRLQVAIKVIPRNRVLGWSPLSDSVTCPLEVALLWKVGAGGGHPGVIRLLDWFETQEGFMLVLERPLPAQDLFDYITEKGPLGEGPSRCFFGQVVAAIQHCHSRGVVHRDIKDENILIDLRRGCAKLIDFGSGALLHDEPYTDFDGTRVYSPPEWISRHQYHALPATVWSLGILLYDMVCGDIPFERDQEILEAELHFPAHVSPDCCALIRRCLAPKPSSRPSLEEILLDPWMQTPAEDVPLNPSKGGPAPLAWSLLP

Row | Structure (SMILES) | inhibition [1] | inhibition [2] | inhibition [3] | inhibition [4] | inhibition [5] | inhibition [6] | inhibition [7] | inhibition [8] | inhibition [9] | inhibition [10] | inhibition [11] | inhibition [12] | inhibition [13] | inhibition [14] | inhibition [15] | inhibition [16] | inhibition [17] | inhibition [18] | inhibition [19] | inhibition [20]
1 | CN(C)CCCNc1nccc(-c2c(-c3ccc(F)cc3)nn3cc(C(F)(F)F)ccc23)n1 | -3.32% | -0.45% | -0.57% | 0.44% | -0.97% | 3.07% | 7.21% | -1% | 6.81% | 0.75% | 4.86% | 1.45% | -1.19% | 0.61% | -2.11% | 1.35% | 14.8% | -2.45% | -1.14% | -3.5%
2 | FC(F)(F)c1cccc(Nc2nccc(-c3cnn4nc(-c5ccccc5)ccc34)n2)c1 | 1.06% | -0.15% | -0.3% | 0.76% | 0.4% | -0.41% | 7% | 2.43% | 5.47% | -0.2% | 4.35% | 1.23% | 2.01% | 1.62% | 0.24% | -0.33% | 1.52% | 2.48% | 2.54% | 2.27%
3 | Fc1ccc(-c2nc3n(c2-c2ccncc2)CCS3)cc1 | -3.08% | -1.3% | -1.87% | 1.2% | 0.34% | 5% | 13.5% | 1.21% | 7.35% | 2.27% | 2.87% | 3.08% | 2.73% | 1.01% | 0.48% | 10.8% | 42.4% | 0.76% | 5.36% | -1.13%
4 | NC(=O)Cc1ccccc1Oc1nccc(-c2c(-c3ccc(F)cc3)ncn2C2CCNCC2)n1 | 0.59% | -1.38% | 0.63% | 0.43% | -0.72% | 3.93% | 4.7% | 3.81% | -3.54% | 5.2% | 4.55% | 2.65% | 1.8% | 1.16% | -0.31% | 9.09% | 12.9% | 4.95% | 10.3% | 3.59%
5 | C[C@@H](Oc1cc(-n2cnc3ccc(OC4CCN(C)CC4)cc32)sc1C(N)=O)c1ccccc1Cl | -3.56% | 8.14% | 45% | 1.31% | 1.54% | 3.1% | 19.3% | 6.72% | 14% | 4.61% | 4.33% | 4.11% | 10.3% | 2.61% | 1.72% | 4.09% | 6.16% | 0.61% | -0.21% | 0.26%
6 | CN(C)CCOc1ccc(-c2cc(-c3ccc4c(c3)CCC4=NO)c(-c3ccncc3)o2)cc1 | 0.08% | 1.08% | 0.13% | -0.29% | -0.04% | 0.11% | 6.09% | -4.64% | -1.24% | -2.4% | -0.95% | -0.74% | 0.17% | 0.18% | 1.16% | -1.99% | -1.5% | -1.03% | -0.13% | -0.84%
7 | O=C1Nc2ccc(I)cc2C1=Cc1cc(Br)c(O)c(Br)c1 | 18.2% | 1.85% | 17.7% | 1.19% | 1.78% | 8.91% | 9.38% | 4.92% | 9.04% | 3.66% | 2.5% | 4.56% | 5.45% | 2.33% | 2.81% | 5.08% | 6.76% | 3.7% | 5.38% | 3.7%
8 | NC(=O)c1cc(-c2ccc(F)cc2)cc(-c2ccncc2)c1N | -1.22% | -0.69% | -5.17% | 1.11% | 2.54% | 4.79% | 9.72% | 7.37% | 8.31% | 3.66% | 2.04% | 3.98% | 5.61% | 2.71% | 4.29% | 6.79% | 2.14% | 4.19% | 4.95% | 3.82%
9 | COc1ccc2cc(-c3c(-c4ccncc4)nc(-c4ccc([S+](C)[O-])cc4C)n3C)ccc2c1 (stereo not given) | 0.03% | 0.41% | 0.9% | -0.74% | -0.31% | -2.25% | 3.56% | -6.12% | -0.83% | 0.16% | 1.97% | 0.4% | -0.58% | 0.06% | -0.06% | 0.77% | 0.53% | -0.99% | -0.39% | -0.73%
10 | COc1ccc2cc(-c3c(-c4ccncc4)nc(-c4ccc(S(C)(=O)=O)cc4C)n3C)ccc2c1 | 4.18% | 4.87% | 3.73% | 1.38% | 2.64% | 5.28% | 9.27% | 3.7% | 10.8% | 2.5% | 5.22% | 4.54% | 6.64% | 2.43% | 3.81% | 2.38% | 4% | 3.35% | 4.23% | 2.92%
11 | CCS(=O)(=O)c1ccc(OC)c(Nc2ncc(-c3ccccc3Cl)o2)c1 | 0.67% | -0.12% | 2.15% | 0.46% | -0.58% | 2.08% | 0.14% | 1.64% | 3.21% | 1.3% | 7.68% | 4.33% | -0.15% | 1.6% | 0.12% | 0.11% | 3.37% | 0.27% | 0.86% | 0.2%
12 | C[C@@H](Oc1cc(-n2cnc3ccc(OCC4CCN(C)CC4)cc32)sc1C(N)=O)c1ccccc1Cl | 2.74% | 11.4% | 52.7% | 1.77% | 2.11% | 11.5% | 42% | 7.32% | 22% | 4.93% | 6.08% | 6.84% | 13.6% | 3.55% | 3.8% | 5.44% | 6.37% | 5.29% | 8.54% | 5.69%
